# A selection: hits, their analogues and other compounds. The true share with any hit is near 19%.
# ASM inhibitor: blocks human secretory acid sphingomyelinase; 0.006% of 340,000 active; placental ASM, HMU-PC fluorogenic substrate, 60 min; Potency, µM (series often up to 57.5 µM), actives largely listed as inhibitors; P17405
# Target sequence (P17405 47-631 limits assumed): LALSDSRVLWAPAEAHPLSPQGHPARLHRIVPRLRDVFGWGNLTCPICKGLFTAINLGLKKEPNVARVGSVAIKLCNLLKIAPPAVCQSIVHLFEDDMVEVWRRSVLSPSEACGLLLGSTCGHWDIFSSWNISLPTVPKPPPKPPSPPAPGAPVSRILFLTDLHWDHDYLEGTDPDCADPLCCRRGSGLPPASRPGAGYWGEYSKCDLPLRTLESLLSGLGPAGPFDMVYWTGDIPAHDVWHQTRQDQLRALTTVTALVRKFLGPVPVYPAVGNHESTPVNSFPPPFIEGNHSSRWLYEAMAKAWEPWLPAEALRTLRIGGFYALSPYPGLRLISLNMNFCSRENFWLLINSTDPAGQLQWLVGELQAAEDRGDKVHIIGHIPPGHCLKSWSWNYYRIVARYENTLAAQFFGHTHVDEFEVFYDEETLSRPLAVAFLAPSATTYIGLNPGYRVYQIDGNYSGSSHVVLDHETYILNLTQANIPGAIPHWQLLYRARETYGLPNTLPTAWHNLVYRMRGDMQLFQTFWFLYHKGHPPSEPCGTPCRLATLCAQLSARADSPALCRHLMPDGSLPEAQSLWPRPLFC
#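 qHTS format. ASM enzyme prepared from human placenta hydrolyses the fluorogenic substrate HMU-PC0 (9 uM final) over 60 min at 37 °C after a 10 min compound preincubation.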
# TDP1 cell noCPT: qHTS for Inhibitors of human tyrosyl-DNA phosphodiesterase 1 (TDP1): qHTS in cells in absence of CPT; DT40 Tdp1-/- hTDP1 cells, no CPT, ATP luminescence, 48 h; Potency, µM (doses to about 46.2 µM), most hits filed as inhibitors; 15% of 420,000 active; AID 686978, 2013; further: nearly all actives have a fitted effect of over 55% in size
#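 Cells were dispensed at 400 per well, compounds added by pin tool, plates incubated ≥48 hr at 37 °C, then CellTiter-Glo added for 30 min at room temperature before luminescence reading. Line: DT40 Tdp1-/- complemented with hTDP1; camptothecin omitted.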
# TDP1 cell CPT: growth inhibition of DT40 Tdp1-/-;hTDP1 cells with camptothecin (screen for TDP1 inhibitors); chicken DT40 Tdp1-/-;hTDP1 cells + 20 nM CPT, ATP luminescence, 48 h; Potency, µM (highest dose often 46.2 µM), most hits filed as inhibitors; 12% of 420,000 active; AID 686979; further: nearly all actives have a fitted effect of over 55% in size
#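 Chicken DT40 Tdp1-/- cells complemented with human TDP1, 400 cells/well, exposed to compounds plus 20 nM camptothecin for at least 48 h at 37 C; viability read as ATP content by CellTiter-Glo luminescence.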
# TGFb inhibitor: inhibitors of TGF-b signaling | HepG2 CAGA-GFP TGF-b/SMAD3 reporter, GFP fluorescence, 18 h; TGF-beta stimulated, 500 pg/mL final | Potency, µM (highest dose often 46.1 µM), most hits filed as inhibitors | 1.2% of 410,000 active | AID 588855; further: nearly all actives have a fitted effect of over 65% in size
#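 HEPG2 CAGA-GFP reporter cells (1000/well, DMEM with 1% FBS) received compounds, then recombinant TGF-beta at 500 pg/mL final for 18 hours at 37 degrees C. Per-cell GFP summed per well was normalised to unstimulated and stimulated DMSO controls before curve fitting.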
# HepG2 viability: kills HepG2 cells in TGF-b inhibitor counter-screen; AID 588856; 0.76% of 410,000 active; HepG2 CAGA-GFP viability, ATP luminescence, 18 h; Potency, µM (highest dose often 46.1 µM), most hits filed as cytotoxic
#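 CellTiter-Glo luminescence gave cytotoxicity after 18 hours at 37 degrees C. The cells were HepG2 CAGA-GFP in 1% FBS DMEM, stimulated with 500 pg/mL TGF-beta after compound addition. %Activity was normalised to no-cell wells (complete cell-killing) and DMSO (no toxicity), and curves were fitted and classified.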
# IL-1B inflam inh: inhibitors of inflammasome signaling (IL-1 beta secretion) | THP-1 LPS/ATP IL-1B secretion, AlphaLISA, 16 h; active compounds read low | activity change, % at 57.5 µM | 4.7% of 360,000 active | AID 743279; in the data active means activity change below about -50%; inconclusive means mostly about -30% to -49%
#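 Secreted IL-1B measured by AlphaLISA bead assay after 16 h compound exposure of THP-1 cells; compounds (final up to 57.5 uM) added 1 h before LPS (250 ng/mL) and ATP (1.25 mM) stimulation; lower signal means less secretion.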
# Numbers stand for hits; - = inactive; ? = inconclusive; . = no result given; [ ] = another dose, or the depositor's remark. Unless noted, the call rests on the fitted dose curve; in most records, active means well fitted curve in the direction sought with a large enough effect; inconclusive means small, poorly fitted or top-dose-only effect, or another doubt; inactive means no such curve, though single readings can be large; an effect the other way counts as inactive or inconclusive.
SMILES,ASM inhibitor,TDP1 cell noCPT,TDP1 cell CPT,TGFb inhibitor,HepG2 viability,IL-1B inflam inh
C[C@@H]1CN([C@H](C)CO)C(=O)c2cc(Br)cnc2O[C@H]1CN(C)C(=O)Nc1ccccc1F,.,-,-,-,-,-
N#Cc1cccc2cccc(S(=O)(=O)N3CCOCC3)c12,-,-,-,-,-,-
CN(Cc1ccco1)c1ncnc2ccc(-c3ccccc3C(F)(F)F)cc12,.,23.1µM,?,.,.,.
CN1CCN(NC(=O)c2cc(-c3ccc(Br)s3)nc3ccccc23)CC1,-,7.3µM,?,?,-,?
COc1cccc(/C=N/NC(=O)CNC(=O)c2ccncc2)c1O,-,?,?,-,-,-
Cc1c(C(=O)N2CCCCCC2)sc2ncnc(NCC3CCCO3)c12 (stereo not drawn),.,-,-,.,.,.
CN1CCN(c2ncncc2-c2cccnc2)CC1,.,-,?,.,.,.
CCn1c(SC(C)C(=O)Nc2ccc(N3CCOCC3)cc2)nnc1C1CC1 (stereo not drawn),-,-,-,-,-,-
COc1ccc2[nH]cc(C(=O)CCl)c2c1,-,4.1µM,3.3µM,?,-,-96
O=C(c1cc2ccccc2oc1=O)N1CCN(c2ccc(Cl)cc2)CC1,.,20.6µM,?,-,-,.
CCCCNC(=O)C[C@@H]1C[C@@]2(C(=O)OC)CCCCC=C2N(Cc2ccc3c(c2)OCO3)C1=O,.,?,?,.,.,-60.7
Cc1ccc(S(=O)(=O)Oc2ccccc2/C=N/NC(N)=S)cc1,-,6.5µM,4.1µM,-,-,-
CN1N=C(/C=C/c2ccccc2)CCC1=O,-,-,-,-,-,-
Cc1nnc(SCC(=O)Nc2ccc(N(C)C)cc2)n(N)c1=O,-,-,-,-,-,-
Cc1nc(Nc2ccccc2F)c2oc3ccccc3c2n1,-,?,-,-,-,-
CCC(C)N1C(=O)S/C(=C/c2ccc(N3CCOCC3)cc2C)C1=O (stereo not drawn),-,23.1µM,20.6µM,-,-,-
CCOC(=O)C1CCCN(CC(=O)Nc2nc(-c3ccccc3)cs2)C1 (stereo not drawn),-,?,?,-,-,-
CCC1CN(C(=O)N2CCC(C(=O)NCCc3ccccc3)CC2)c2ccccc2O1 (stereo not drawn),-,8.2µM,?,-,-,-
CNC(=S)N/N=C/c1c(C(=O)OC)cnn1-c1ccc(F)cc1F,-,16µM,?,-,-,-
COc1ccc(OC)c(CN2CCN(Cc3cc(=O)oc4cc(O)ccc34)CC2)c1,-,?,-,-,-,-
Cc1ccc(-n2nc3c(N4CCC(C(=O)NC(C)C)CC4)nnc(C)c3c2C)cc1,.,-,-,?,-,.
CCOc1ccc(OCC)c(NC(=O)CCCN2C(=S)NC(C)(C)CC2C)c1 (stereo not drawn),-,16µM,16µM,-,-,-
Cc1ccc2nc(C(F)(F)F)c(C#N)c(N)c2c1,-,16.4µM,20.6µM,?,-,-101.4
COc1ccc(/C=N/NC(=O)c2nn(-c3ccc(Cl)cc3)c(=O)c3c(N)scc23)cc1,?,2.6µM,5.8µM,-,-,-
CC(=O)c1ccccc1OCCOCCOCCOc1ccccc1C(C)=O,-,?,18µM,-,-,-
CCC(C)NC(=O)c1ccc(-n2c(-c3ccccc3)cc3c2CCCC3)cc1 (stereo not drawn),.,?,16.4µM,?,-,.
OCC1(Cc2ccccc2)CCCN(Cc2c[nH]c3ccccc23)C1 (stereo not drawn),-,18µM,12µM,-,-,-65
COc1cc(S(=O)(=O)NCCCn2ccnc2)ccc1F,-,-,-,-,-,-
CCCCCCC(=O)OCC(=O)c1ccc2c(c1)NC(=O)CO2,-,13µM,8.2µM,-,-,-

# Assay outcomes (PubChem)
